Compounds without any hit were thinned out: in the full panel of roughly 83,000, 20% have a hit.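 Each cell line was grown in a 96-well plate and treated with one concentration of compound for 48 hours. Values below 10 were considered active.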 The source made the active and inactive calls.
Tests used:
Assay in all cases: NCI-60 one-dose screen, 48 h (100 = growth as untreated, 0 = no growth, -100 = all killed)
Conditions in all cases: 10 µM unless noted
NCI-H23 lung = system: NCI-H23 lung
NCI-H226 lung = system: NCI-H226 lung
NCI-H322M lung = system: NCI-H322M lung
HOP-62 NSCLC = system: HOP-62 NSCLC
NCI-H460 lung = system: NCI-H460 lung
HOP-92 NSCLC = system: HOP-92 NSCLC
NCI-H522 lung = system: NCI-H522 lung
A549/ATCC NSCLC = system: A549/ATCC NSCLC
786-0 renal = system: 786-0 renal
COLO 205 colon = system: COLO 205 colon

Measured: growth

O=C(Nc1cccc2ccccc12)c1cc2ccccc2cc1O
inactive: NCI-H226 lung 12.5% | HOP-62 NSCLC 12.5% | A549/ATCC NSCLC 11.3% | 786-0 renal 22.2% | COLO 205 colon 112%
active: NCI-H23 lung 8.03% | NCI-H322M lung -4.28% | NCI-H460 lung 7.16% | HOP-92 NSCLC -22% | NCI-H522 lung 9.44%

Fc1ccc(NC(=S)c2ccccc2)cc1
inactive: NCI-H23 lung 104% | NCI-H226 lung 99.1% | NCI-H322M lung 106% | HOP-62 NSCLC 113% | NCI-H460 lung 107% | HOP-92 NSCLC 86.5% | NCI-H522 lung 96.3% | A549/ATCC NSCLC 98.8% | 786-0 renal 99.5% | COLO 205 colon 113%

COc1ccc(C(=O)CSc2nccc(Nc3ccc(C(=O)O)cc3)n2)cc1
inactive: NCI-H23 lung 99.2% | NCI-H226 lung 92.8% | NCI-H322M lung 106% | HOP-62 NSCLC 99.7% | NCI-H460 lung 103% | HOP-92 NSCLC 97.4% | NCI-H522 lung 92.9% | A549/ATCC NSCLC 99.7% | 786-0 renal 103% | COLO 205 colon 107%

Cc1cc(SC#N)ncn1
inactive: NCI-H23 lung 103% | NCI-H226 lung 99% | NCI-H322M lung 103% | HOP-62 NSCLC 98.2% | NCI-H460 lung 99.5% | HOP-92 NSCLC 106% | NCI-H522 lung 92.3% | A549/ATCC NSCLC 93.5% | 786-0 renal 109% | COLO 205 colon 115%

CC1(C)CC[C@]2(C(=O)O)CC[C@]3(C)C(=CC[C@@H]4[C@@]5(C)C/C(=C/c6ccco6)C(=O)C(C)(C)[C@@H]5CC[C@]43C)[C@@H]2C1
active: NCI-H23 lung -25.6% [100 µM] | NCI-H226 lung -42.4% [100 µM] | NCI-H322M lung -48.8% [100 µM] | HOP-62 NSCLC -85.3% [100 µM] | NCI-H460 lung -55.9% [100 µM] | HOP-92 NSCLC -82.1% [100 µM] | NCI-H522 lung -39.3% [100 µM] | A549/ATCC NSCLC -4.53% [100 µM] | 786-0 renal -19.5% [100 µM] | COLO 205 colon -80.7% [100 µM]

O=C(Nc1ccc(Oc2ccc(F)cc2)c(Cl)c1)c1cnccn1
inactive: NCI-H23 lung 65.6% | NCI-H226 lung 74.4% | NCI-H322M lung 82.2% | HOP-62 NSCLC 56.2% | NCI-H460 lung 28% | HOP-92 NSCLC 58.2% | NCI-H522 lung 54.2% | A549/ATCC NSCLC 43.7% | 786-0 renal 81% | COLO 205 colon 69.3%

CC(C)[N+](C)(C)CC(O)COc1cccc2ccccc12 (stereo not given)
inactive: NCI-H23 lung 95.5% | NCI-H226 lung 107% | NCI-H322M lung 112% | HOP-62 NSCLC 106% | NCI-H460 lung 109% | HOP-92 NSCLC 81.4% | NCI-H522 lung 114% | A549/ATCC NSCLC 101% | 786-0 renal 121% | COLO 205 colon 104%

O=[N+]([O-])c1ccc(O)c(-c2nc3ccccc3s2)c1
active: HOP-92 NSCLC -5.6%
inactive: NCI-H23 lung 47.3% | NCI-H226 lung 83.7% | NCI-H322M lung 90.7% | HOP-62 NSCLC 88.8% | NCI-H460 lung 63.2% | NCI-H522 lung 58.6% | A549/ATCC NSCLC 84.2% | 786-0 renal 73.8% | COLO 205 colon 103%

CCN(CC)c1ccc2cc(C(Nc3ccc(Br)c(C(F)(F)F)c3)c3nnnn3C(C)(C)C)c(=O)oc2c1 (stereo not given)
inactive: NCI-H23 lung 100% | NCI-H226 lung 86.1% | NCI-H322M lung 99.6% | HOP-62 NSCLC 94% | NCI-H460 lung 91.9% | HOP-92 NSCLC 87.5% | NCI-H522 lung 77.9% | A549/ATCC NSCLC 86.3% | 786-0 renal 99.8% | COLO 205 colon 101%

O=C1/C(=C\c2cccn2Cc2ccccc2)c2ccccc2N1c1c(Cl)cccc1Cl
active: HOP-92 NSCLC 1.73% | COLO 205 colon -6.31%
inactive: NCI-H23 lung 68.7% | NCI-H226 lung 53.1% | NCI-H322M lung 54.8% | HOP-62 NSCLC 77.2% | NCI-H460 lung 42.7% | NCI-H522 lung 88.9% | A549/ATCC NSCLC 53.1% | 786-0 renal 89%

O=C1Nc2ccccc2/C1=C/C(=O)c1ccc(N2CCOCC2)cc1
inactive: NCI-H23 lung 87.4% | NCI-H226 lung 100% | NCI-H322M lung 104% | HOP-62 NSCLC 100% | NCI-H460 lung 101% | HOP-92 NSCLC 71.9% | NCI-H522 lung 35.7% | A549/ATCC NSCLC 96% | 786-0 renal 94.1% | COLO 205 colon 101%

Cc1nc(Cl)cc(N(c2cc(Cl)nc(C)n2)c2ncc(C(=O)Nc3c(C)cccc3Cl)s2)n1
inactive: NCI-H23 lung 78.2% | NCI-H226 lung 59.3% | NCI-H322M lung 52.2% | HOP-62 NSCLC 39.4% | NCI-H460 lung 59.5% | NCI-H522 lung 53.7% | A549/ATCC NSCLC 50.5% | 786-0 renal 40.1% | COLO 205 colon 67.7%
active: HOP-92 NSCLC -33.5%
